Screens (PubChem)
The entries come from a sample that favours hits as a whole.
APE1 inh: blocks human APE1 abasic DNA cleavage. P27695. recombinant APE1, TAMRA/BHQ-2 abasic DNA cleavage fluorescence. Potency, µM (doses to about 65.8 µM), for inactives: at the highest dose activity change, negative = inhibition, most hits filed as inhibitors. actives 0.35% (n = 350,000);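 further: plate controls were vehicle for no effect and reference inhibitor for full effect; nearly all actives have a fitted effect of over 55% in size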
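Measures dequenching upon AP-site incision of a 5'-TAMRA/3'-BHQ-2 THF-containing duplex, 50 nM; human APE1 0.75 nM after 15 min room-temperature exposure to compound; kinetic three-point read at one-minute spacing.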
RECQ1 helicase: RECQ1 (human) helicase inhibition; Potency, µM (highest dose often 57.3 µM), inactives show at the highest dose activity, negative = inhibition, most hits filed as inhibitors; AID 2549; actives 0.54% (n = 240,000); RECQ1 DNA unwinding, red fluorescence kinetic read; P46063;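 further: plate controls were vehicle for no effect and no enzyme for full effect; nearly all actives have a fitted effect of over 30% in size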
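50 nM RECQ1T1 preincubated 15 min with compound in Tris pH 8.0 buffer with MgCl2, DTT, Tween-20 and 2.5 ug/ml poly(dI-dC); started with 200 nM TAMRA/BHQ-2 forked duplex and 2 mM ATP. Unwinding read as fluorescence (525/598 nm), two reads 2 h apart.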
TDP1 block: TDP1 (human) enzyme inhibition; Q9NUW8; recombinant TDP1, AlphaScreen DNA substrate cleavage; Potency, µM (top dose mostly 130 µM), inactives show at the top dose activity change, negative = inhibition, most hits filed as inhibitors; actives 0.28% (n = 350,000); further: on the % scale 0 is the no-effect control and ±100 the full control effect; nearly all actives have a fitted effect of over 40% in size
Target sequence (Q9NUW8 whole entry, looked up): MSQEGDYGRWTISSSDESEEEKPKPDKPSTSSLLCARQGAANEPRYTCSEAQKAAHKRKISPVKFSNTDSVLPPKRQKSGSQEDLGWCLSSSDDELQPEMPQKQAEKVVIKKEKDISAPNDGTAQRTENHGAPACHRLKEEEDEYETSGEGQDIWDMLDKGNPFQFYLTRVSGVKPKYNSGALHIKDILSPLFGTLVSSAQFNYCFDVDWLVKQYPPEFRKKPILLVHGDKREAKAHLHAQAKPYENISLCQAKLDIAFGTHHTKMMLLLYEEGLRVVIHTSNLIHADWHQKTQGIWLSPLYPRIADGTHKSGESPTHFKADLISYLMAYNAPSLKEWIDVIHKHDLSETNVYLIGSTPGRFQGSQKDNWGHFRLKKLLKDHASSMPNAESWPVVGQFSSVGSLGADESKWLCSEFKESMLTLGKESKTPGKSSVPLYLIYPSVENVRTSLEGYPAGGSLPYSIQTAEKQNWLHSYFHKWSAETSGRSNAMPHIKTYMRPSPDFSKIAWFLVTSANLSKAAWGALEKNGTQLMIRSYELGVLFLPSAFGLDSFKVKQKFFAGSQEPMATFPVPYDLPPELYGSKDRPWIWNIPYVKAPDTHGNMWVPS
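Here, a 5' biotin and 3' phosphotyrosine-FITC DNA oligonucleotide reports Tdp1 activity: intact substrate bridges AlphaScreen beads, while cleavage leaves a 3' phosphate and drops signal. All incubations at room temperature.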
L3MBTL1 inh-1: L3MBTL1 (human) inhibition; Potency, µM (titrated, usually from 57.1 µM), for the others: at the highest dose activity, negative = inhibition, actives largely listed as inhibitors; Q9Y468; AlphaScreen L3MBTL1–H3K9me1 peptide binding; AID 485360; actives 0.66% (n = 230,000); further: on the % scale 0 is the no-effect control and ±100 the full control effect; nearly all actives have a fitted effect of over 60% in size
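AlphaScreen assay: L3MBTL1 (50 nM final) was preincubated 30 min at room temperature with biotinylated H3(1-15)K9me1 peptide (75 nM final), then 30 min with library compounds; streptavidin donor and nickel chelate acceptor beads (10 ug/mL final) added, 30 min dark.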
BLM inh: inhibitors of human Bloom syndrome helicase BLM. P54132. recombinant BLM DNA unwinding, fluorescence dequenching. Potency, µM (series often up to 56.1 µM), inactives show at the highest dose activity change, negative = inhibition, actives largely listed as inhibitors. actives 0.2% (n = 350,000). AID 2528;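 further: plate controls were vehicle for no effect and no enzyme for full effect; nearly all actives have a fitted effect of over 35% in size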
KDM4E inh: JMJD2E (human) inhibition. JMJD2E catalytic domain, FDH-coupled NADH fluorescence (FDH is formaldehyde dehydrogenase). Potency, µM (doses to about 57.1 µM), inactives show at the highest dose activity change, negative = inhibition, usual class: inhibitors. AID 2147. B2RXH2. actives 1.6% (n = 230,000); active means well fitted inhibition curve with a large enough effect, not every such curve was filed as active; inconclusive means small, poorly fitted or top-dose-only effect, or another doubt; inactive means no such curve, though single readings can be large or run the other way;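 further: 0% = wells with enzyme and -100% = buffer wells without enzyme; nearly all actives have a fitted effect of over 50% in size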
L3MBTL1 inh-2: L3MBTL1 binding inhibition validated; shares compounds with L3MBTL1 inh-1; L3MBTL1 methyl-lysine binding inhibition, biochemical qHTS; Potency, µM, most hits filed as inhibitors; actives 91% (n = 500); AID 540279; further: nearly all actives have a fitted effect of over 70% in size
AlphaScreen ctr2: counter-screen for L3MBTL1 inhibitors: AlphaScreen signal interference. shares compounds with L3MBTL1 inh-1. AlphaScreen counterscreen, signal inhibition. Potency, µM (top dose mostly 57.1 µM), for inactives: at the highest dose activity change, negative = inhibition, usual class: inhibitors. 500 tested, under 10 active; further: 0% is about no effect
* hit, by the source's call; i = inactive; ? = inconclusive; . = no result given; [ ] = dose if it differs, or a comment. Unless noted, the call rests on the fitted dose curve; in most records, active means well fitted curve in the direction sought with a large enough effect; inconclusive means small, poorly fitted or top-dose-only effect, or another doubt; inactive means no such curve, though single readings can be large; an effect the other way counts as inactive or inconclusive. Potency means the concentration at half of the fitted maximal effect.

SMILES	APE1 inh	RECQ1 helicase	TDP1 block	L3MBTL1 inh-1	BLM inh	KDM4E inh	L3MBTL1 inh-2	AlphaScreen ctr2
CCCCC1(C)OC(=O)C(=Cc2ccc(-c3ccc(Cl)c(C(=O)O)c3)o2)C(=O)O1 (centres undefined)	?	?	.	7.9µM*	6%	?	13*	1%
COc1cccc(C2c3c(ncn(-c4ccc(NC(C)=O)cc4)c3=N)Oc3ccc4ccccc4c32)c1 (centres undefined)	.	.	3%	.	.	.	.	.
CC(=O)c1ccc(NC(=O)CC2Nc3cccc4cccc(c34)NC2=O)cc1 (centres undefined)	-4%	i	5%	3.5µM*	?	?	27*	?
CC(C)(C)n1ncc2c(=O)n(Cc3ccc(Cl)c(OC(F)(F)F)c3)cnc21	-7%	.	.	.	.	.	.	.
Cc1cc(C)n(-c2nnc3c4ccccc4n(C)c3n2)n1	-10%	i	.	28µM*	-9%	-5%	?	?
COc1cc(O)cc(OC)c1OC	14%	i	3%[56.1 µM]	.	-2%	-24%	.	.
N#Cc1c(=O)c2nc(NCCCO)ncc2n2c(=O)c3ccccc3[nH]c12	?	-14%	4%	10µM*	-20%	?	6*	45%
c1coc(CNc2nc(-c3cccs3)nc3ccccc23)c1	.	.	1%	.	.	.	.	.
Cn1c2cc(C=O)sc2c2cnn(Cc3ccccc3F)c(=O)c21	.	.	-2%	.	.	.	.	.
O=c1cc(-c2ccccc2Cl)c2c([nH]1)CCC2	-6%	9%	0%	28µM*	-7%	0%	?	8%
CC(=O)c1c(COC(=O)c2ccncc2)nc2ccccc2[n+]1[O-]	4%	5%	-6%	35µM*	-2%	2%	?	-1%
CN(C)c1ccc(-c2c(C3C4C=CCCC4(C)C(=O)N3Cc3ccccc3)ccc3ccccc23)cc1 (centres undefined)	-1%	-6%	11%	.	-3%	.	.	.
Cc1nc2cc(C(=O)O)ccc2s1	12%	-3%	-6%	9%	-5%	-3%	.	.
Oc1ccc(CN2CCN(Cc3ccccc3)CC2)c2cccnc12	-3%	i	0%	-2%	-3%	-3%	.	.
CC(C)(C)n1ncc2c(=O)n(Cc3cccc(OC(F)F)c3)cnc21	-8%	.	.	.	.	.	.	.
C[C@H](NC(=O)CNC(=O)[C@@H](NC(=O)[C@H](Cc1ccccc1)NC(=O)CNC(=O)CNC(=O)[C@@H](N)Cc1ccccc1)[C@@H](C)O)C(=O)N[C@@H](CCCN=C(N)N)C(=O)N[C@@H](CCCCN)C(=O)N[C@@H](CO)C(=O)N[C@@H](C)C(=O)N[C@@H](CCCN=C(N)N)C(=O)N[C@H](CN)CCCCN	6%	i	7%	.	.	.	.	.
O=C(c1ccc(F)cc1)N1CCN(Cc2ccccc2)CC1	33%	.	.	0%	-1%	.	.	.
COc1ccc(C2CC(=O)c3c(O)cc(O)cc3O2)cc1O (centres undefined)	-2%	-10%	-1%[56.1 µM]	.	0%	10%	.	.
COc1cc(CNc2ccc(N3CCOCC3)cc2)cc(Br)c1OC	3%	-6%	5%	-15%[11.4 µM]	-5%	-12%	.	.
O=C(Oc1c(CN2CCOCC2)cc(Cl)c2cccnc12)c1ccccc1F	-2%	-6%	8%	14µM*	4%	32µM*	27*	2%
N#Cc1nc(COc2ccccc2Cl)oc1N1CCCC1	-2%	i	5%	28µM*	-11%	-4%	?	?
O=S(=O)(Nc1cc(Sc2cccc3cccnc23)c(O)c2ccccc12)c1ccc(F)cc1	9%	-15%	8%	28µM*	-6%	28µM*	21*	-16%
S=C1SCN(Cc2ccccn2)CN1Cc1ccco1	1%	i	-2%	28µM*	-8%	-12%	27*	4%
N#C/C(=C/c1ccc(N2CCCCCC2)o1)c1cccc(F)c1	14%	22%	-5%	.	?	0%	.	.
COc1ccc(-c2[nH]n(-c3ccc([N+](=O)[O-])cc3)c(=O)c2C=NCc2ccc(F)cc2)cc1	30%	-10%	8%	-5%	1%	8%	.	.
SMILES	APE1 inh	RECQ1 helicase	TDP1 block	L3MBTL1 inh-1	BLM inh	KDM4E inh	L3MBTL1 inh-2	AlphaScreen ctr2
Cc1cc(C)c2nc(N3C(=O)C(O)=C(C(=O)c4ccco4)C3c3cccc(O)c3)sc2c1 (centres undefined)	-17%	.	5%	32µM*	.	.	24*	0%
COc1ccc2[nH]c(=O)cc(C(=O)O)c2c1	?	-20%	22µM*	22µM*	-13%	?	3.4*	0%
O=C(Nc1nc(-c2ccccn2)cs1)C1COc2ccccc2O1 (centres undefined)	4%	3%	5%	11µM*	3%	7%	12*	-65%
O=C(NC1CC1)C1CCN(S(=O)(=O)c2cc([N+](=O)[O-])ccc2Cl)CC1	?	.	?	7.9µM*	.	.	3*	7%
Cc1ccc(N2CC(NC(=O)c3cccs3)CC2=O)cc1C (centres undefined)	.	.	0%	.	-2%	.	.	.
O=C(CCS(=O)(=O)c1ccc(Br)cc1)Nc1cc(F)ccc1F	?	-18%	-13%	28µM*	-2%	-5%	27*	10%
CC(=O)Nc1ccc2nc3c(=O)n(C)c(=O)n(C)c3nc2c1	-10%	-2%	.	25µM*	-25%	?	24*	5%
COc1ccc(C(CC(=O)N2CCCC(C)C2)c2c(OC)cc(OC)c3c(-c4ccccc4)cc(=O)oc23)cc1 (centres undefined)	?	i	.	.	-29%	?	.	.
O=C(O)c1ccc2[nH]c3c(c2c1)CSCC3	7%	2%	20µM*	32µM*	-2%	-20%	13*	2%
COc1ccc(CCNC(=O)c2c(C)nn(-c3ccc(F)cc3)c2-n2cccc2)c(OC)c1OC	.	.	8%	.	-1%	.	.	.
CCOC(=O)C(=CNc1cc(Cl)c(-c2ccco2)c(Cl)c1)C(=O)OCC	-2%	-13%	.	-14%	-12%	?	.	.
COc1ccccc1OCCn1c(COc2cc(C)ccc2C)nc2ccccc21	.	.	5%	.	0%	.	.	.
Cc1ccc(Nc2nc(N3CCOCC3)nc(N3CCOCC3)n2)cc1	0%	-6%	0%	-1%	-5%	-6%	.	.
O=C(Nc1ccc(F)cc1F)c1noc2c1CCC2	?	-10%	.	32µM*	-17%	3%	6.7*	6%
Cc1ccc(N2NC(=O)/C(=C/c3ccc(-c4ccc(Cl)c(C(=O)O)c4)o3)C2=O)cc1	1%	-3%	8%	28µM*	-3%	-1%	11*	-2%
